# According to PubChem BioAssay (EPA / NIEHS):
# Values joined by “and” are separate entries in the source; they are usually repeats but may differ in a detail not shown here. Equal values may be shown once. Active and inactive are the calls of the source. Rule for the calls: active = hit-call score of the fitted dose curve at least 0.9, where 1 is the maximum; inactive = score below 0.9.
# Read-out: Basic fibroblast growth factor (bFGF), FGF2 (gene 2247)
# Test: BSK_MyoF_bFGF: BioMAP Diversity Plus: MyoF Assay for Basic fibroblast growth factor (bFGF) Biomarker Activity (AID 2284246)
# Settings: primary human lung fibroblasts
# Experimental: BSK_MyoF is a cell-based, multiplexed-readout assay that uses lung fibroblasts, a human […] primary cell, with measurements taken at 24 hours after chemical dosing in a microplate: 96-well plate.BSK_MyoF_bFGF is an assay component measured in the BSK_MyoF assay. It measures bFGF antibody related to regulation of gene expression using ELISA technology.Data from the assay component BSK_MyoF_bFGF was analyzed at the endpoint, BSK_MyoF_bFGF, in the positive analysis fitting direction relative to DMSO as the negative control and baseline of activity. Using a type of binding reporter, gain or loss-of-signal activity can be used to understand protein changes. To generalize the intended target to other relatable targets, this assay endpoint is annotated to the 'growth factor' intended target family, where the subfamily is 'basic fibroblast growth factor '.
# The levels of cell surface (or secreted, indicated by the prefix "s") biomarker endpoints were measured by ELISA. Overt cytotoxicity to cells in confluent adherent cultures (all systems other than the BT system) was assessed by measuring total protein levels using sulforhodamine B (SRB) staining in parallel cultures at the time of biomarker measurements, indicated as SRB endpoints. For proliferation assays for adherent cell types, individual cell types are cultured at sub-confluence and relative cell numbers quantified by SRB staining at time points optimized for each system (48 h: 3C and CASM3C systems; 72 h: BT and HDF3CGF systems; 96 h: SAg system). SRB was performed by staining cells with 0.1% SRB after fixation with 10% TCA and reading wells at 560 nm.Viability and proliferation of PBMC (T cells) was quantified by Alamar Blue reduction for the SAg and BT systems. For PBMC viability (referred to as PBMC Cytotoxicity within the assay endpoint names), cells were plated (75,000/well in a 96-well plate) and then chemical samples added for 1 h before addition of activators, SEB and TSST-1 (20 ng/mL final concentration each). Cells were incubated for 90 h. Then, Alamar Blue (20 uL/well) (Invitrogen, Cat DAL1100) was added for 6 h, and the plates were read with a fluorescence microplate reader at 546/580 nm (excitation/emission). For PBMC proliferation, cells were plated and activated as above but incubated for only 16 h prior to addition of Alamar Blue. Plates were read after 6 h.
Structure (SMILES),outcome,AC50
O=C1CCCCCCCCCCC1,inactive,
C[N+](C)(C)CCCNS(=O)(=O)C(F)(F)C(F)(F)C(F)(F)C(F)(F)C(F)(F)C(F)(F)C(F)(F)C(F)(F)F,,46.9 µM (active) and 47.2 µM (active)
CCCCC1C(=O)N(c2ccccc2)N(c2ccccc2)C1=O,inactive,
CCCCCC1=CCCC1=O,inactive,
CC(c1cc(C(C)(C)C)cc(C(C)(C)C)c1O)c1cc(C(C)(C)C)cc(C(C)(C)C)c1O,inactive,
CC/C=C\C/C=C\C/C=C\CCCCCCCC(=O)OC,,9.83 µM (active)
CC=C(C)C(C)=O,inactive,
CC1=CC=C(C(C)C)CC1,inactive,
CC(C)c1cccc(C(C)C)c1N,inactive,
CC(Cl)COP(=O)(OCC(C)Cl)OCC(C)Cl (stereo not given),inactive,
CCCCCCOC(=O)CCCCC(=O)OCCCCCC,inactive,
Oc1c(Cl)cc(Cl)c(Cl)c1Cl,,20 µM (active)
CCc1cccc(C)c1N(C(=O)CS(=O)(=O)O)C(C)COC (stereo not given),inactive,
CC(C)[N+](C)(CCOC(=O)C1c2ccccc2Oc2ccccc21)C(C)C,inactive,
CC/C=C\CCOC(=O)c1ccccc1O,,31.3 µM (active)
O=C(Cl)c1c(Cl)c(Cl)c(C(=O)Cl)c(Cl)c1Cl,inactive,
Clc1cc(Cl)c(Cl)c(Cl)c1Cl,inactive,
C=CC(=O)NCOCCCC,inactive,
C=CC(=O)OCCCCCCCC(C)C,inactive,
CCOC(=O)/C=C\C(=O)OCC,inactive,

Structure (SMILES),outcome,AC50
O=C(Oc1ccccc1)c1ccccc1C(=O)Oc1ccccc1,inactive,
CCC1(C)C(=O)N(Cl)C(=O)N1Cl (stereo not given),inactive,
CC1(C)CC(O)CC(C)(C)N1[O],inactive,
CCCCCCC=O,inactive,
COc1ccc(C(=O)c2ccccc2)c(O)c1,inactive,
c1ccc2sc(SSN3CCOCC3)nc2c1,,28.8 µM (active)
CCOC(=O)C1=NN(c2ccc(Cl)cc2Cl)C(C)(C(=O)OCC)C1 (stereo not given),inactive,
C=CCCCCCCCCC=O,inactive,
CCCCCCCCCCCC(C)=O,inactive,
C=CC(=O)OCC(C)OCC(C)OCC(C)OC(=O)C=C (stereo not given),,31.1 µM (active)
c1ccc2c(c1)[nH]c1ccccc12,inactive,
Nc1cccc(N)n1,inactive,
O=C(O)C(F)(F)C(F)(F)C(F)(F)C(F)(F)C(=O)O,inactive,
Oc1ccc(/C=C/c2cc(O)cc(O)c2)cc1,inactive,
O=C1CCCCCCCCCCCN1,inactive,
Cc1c(O)cccc1O,inactive,
CCN1CN(CC)CN(CC)C1,inactive,
CCCCCCCCC(CO)CCCCCC (stereo not given),inactive,
C=C(C)C(=O)OCCCCCCCCCCCC,inactive,
CC=C(C)C=CC=C(C)C,inactive,
